Experimental data: PubChem BioAssay (Tox21)
Results filed as inconclusive are left out. Where a call stands in place of a potency, no number is given. A number with no mark means an inactive call. Active and inactive are the calls of the source. Calls come from the whole dose curve.

What follows are compounds tested against D(2) dopamine receptor (Homo sapiens) (UniProt P14416) (assay: Dopamine D2 receptor (DRD2) small molecule agonists, cell-based qHTS assay (AID 1963594; note: nearly all actives have a fitted effect of over 35% in size)). Conditions: HEK293-DRD2 cAMP HTRF, agonist mode, 30 min; series mostly up to 92.4 µM; activation: at the top concentration.
Excerpt: National Center for Advancing Translational Sciences [NCATS]
Division of Preclinical Innovation [DPI]
U.S. Environmental Protection Agency [EPA]
National Institutes of Environmental Health Sciences [NIEHS]
National Toxicology Program [NTP]
U.S. Food and Drug Administration [FDA]
DRD2 is the D2 subtype of the dopamine receptor, which is coupled to Gi subtype of G protein-coupled receptor. This G protein-coupled receptor inhibits adenylyl cyclase activity. The DRD2-HEK293 cell line stably expressing D2 dopamine receptor can be used for screening agonists and antagonists of interactions between D2 and its ligands. The Hek293-DRD2 cAMP assay is based on HTRF technology. It measures changes of cAMP accumulation in response to Gi coupled GPCR activation or inhibition.
Tox21 Assay Protocol Summary:
DRD2-Hek293 cells were dispensed at 600 cells/3uL/well in 1536-well white plates using a Multidrop Dispenser. After the assay plates were incubated at a 37 C/5% CO2 incubator for 24 h, 1 uL of Ro20-1724 at final concentration of 0.1 mM was transferred to the assay plate by a Flying Reagent Dispenser. Following Ro20-1724 addition, 23 nL of compound dissolved in DMSO, positive controls or DMSO only was added to the assay plates via Wako pintool station. The assay plates were incubated at room temperature for 10 min. Next, 1 uL of NKH477 at 200nM was added into the plates. After the assay plates were incubated at room temperature for an additional 30 min, 2.5 ul/well of cAMP-d2 and 2.5 ul/well of anti-cAMP-cryptate were added respectively into the assay plates using a Flying Reagent Dispenser. The plates were incubated at room temperature for 1 h. The fluorescence intensity in the plates was measured at 340 nm excitation and 665 & 620 nm emission by an Envision plate reader.

D(2) dopamine receptor (Homo sapiens), sequence (P14416 whole entry, looked up): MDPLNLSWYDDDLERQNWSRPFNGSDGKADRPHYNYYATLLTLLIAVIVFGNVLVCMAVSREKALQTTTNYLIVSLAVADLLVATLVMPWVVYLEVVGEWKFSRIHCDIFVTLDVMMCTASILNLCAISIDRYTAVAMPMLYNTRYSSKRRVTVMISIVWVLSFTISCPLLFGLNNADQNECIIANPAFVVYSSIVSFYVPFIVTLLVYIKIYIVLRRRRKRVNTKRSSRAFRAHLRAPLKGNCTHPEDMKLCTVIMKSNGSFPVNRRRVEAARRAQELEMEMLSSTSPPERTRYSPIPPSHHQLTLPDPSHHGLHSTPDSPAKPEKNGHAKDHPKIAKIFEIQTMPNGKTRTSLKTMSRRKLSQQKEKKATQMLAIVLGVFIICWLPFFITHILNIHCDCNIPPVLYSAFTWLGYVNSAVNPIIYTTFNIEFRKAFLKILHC

Compound | Potency | activation
CCCC[n+]1ccccc1 | inactive | –
N#CC(Cl)(Cl)Cl | – | 0.186%
Nc1cc(Cl)cc(Cl)c1 | inactive | –
CC(C)(Cl)Cl | inactive | –
O=C(Cl)C(Cl)Cl | – | 4.25%
CCN(CC)c1ccccc1 | inactive | –
CCNCC | inactive | –
CC(C)CC(C)(c1ccc(O)cc1)c1ccc(O)cc1 | inactive | –
O=C(O)COc1cc(Cl)c(Cl)cc1Cl | inactive | –
C=CC(=O)OCC(C)C | – | -0.469%
Clc1ccc(C2(Cn3cncn3)OCCO2)c(Cl)c1 | – | 4.29%
C#CCO | – | -1.18%
Cn1cc(-c2ccccc2)c(=O)c(-c2cccc(C(F)(F)F)c2)c1 | – | -0.238%
Cc1ccc2ccccc2c1 | – | 0.413%
N#Cc1cc(Br)c(O)c(Br)c1 | inactive | –
CCOP(=S)(OCC)Oc1ccc([N+](=O)[O-])cc1 | inactive | –
CCC(Br)(CC)C(=O)NC(N)=O | – | 0.42%
CCOC(=S)S | inactive | –
Nc1ccc(Br)cc1 | inactive | –
O=C(O)c1nc(Cl)ccc1Cl | inactive | –

Compound | Potency | activation
C1=Cc2cccc3cccc1c23 | – | 0.0764%
CN1CC[C@]23c4c5ccc(O)c4O[C@H]2[C@@H](O)CC[C@H]3[C@H]1C5 | – | -0.621%
C=CC(C)=O | – | -5.6%
Cn1c(-c2ccccc2)cc(-c2ccccc2)[n+]1C | inactive | –
O=NN1CCCCCCC1 | inactive | –
CC(C)C(=O)OCC(C)(C)C(OC(=O)C(C)C)C(C)C (stereo not given) | inactive | –
C#C[C@]1(O)CC[C@H]2[C@@H]3CCC4=CC(=O)CC[C@]4(C)[C@H]3CC[C@@]21C | inactive | –
C=CCOC(Cn1ccnc1)c1ccc(Cl)cc1Cl (stereo not given) | inactive | –
CCOP(=S)(OCC)Oc1cc(C)nc(C(C)C)n1 | inactive | –
CC(C)C#N | inactive | –
CN(C)CCO | inactive | –
O=C(NC(=O)c1ccccc1Cl)Nc1ccc(OC(F)(F)F)cc1 | – | -1.91%
NC(=O)O | – | -6.19%
CCOP(=S)(OCC)SCn1c(=O)oc2cc(Cl)ccc21 | inactive | –
O=C(O)CC[N+](=O)[O-] | inactive | –
CC(C)(O)C(=O)Nc1ccc([N+](=O)[O-])c(C(F)(F)F)c1 | inactive | –
CCCCCCCCCc1ccc(O)cc1 | inactive | –
CCCC[N+]1(C)CCCC1 (tested in a mixture with another compound) | – | -1.15%
Brc1c(Br)c(Br)c(Oc2c(Br)c(Br)c(Br)c(Br)c2Br)c(Br)c1Br | – | 4.7% [at 19 µM]
CCCN(CCC)N=O | inactive | –
